From the supplement of paper PMC5662767
Where “and” joins values, the source holds several entries; their conditions need not be identical. Equal values may be shown once. Where a name gives a salt, the structure may show the parent alone.

tested on: Drosophila S2 cl14 SmoIP sensor cells; assay: normalized SmoIP GFP fluorescence (untreated unstimulated = 0%, untreated Hh-stimulated = 100%); higher = more Smo activation sensor fluorescence; settings: stimulation: Hh conditioned medium (+Hh); compound concentration: 2 uM; 24 h
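Further: flow cytometry read-out as median GFP intensity of gated cells, compounds added 30 min before Hh-conditioned or mock medium, mock-treated cells serving as unstimulated baseline.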

SMILES | normalized SmoIP GFP fluorescence
CO[C@H]1C[C@@H]2CC[C@@H](C)[C@@](O)(O2)C(=O)C(=O)N2CCCC[C@H]2C(=O)O[C@H]([C@H](C)C[C@@H]2CC[C@@H](O)[C@H](OC)C2)CC(=O)[C@H](C)/C=C(\C)[C@@H](O)[C@@H](OC)C(=O)[C@H](C)C[C@H](C)/C=C/C=C/C=C/1C [Rapamycin] | 26.9%
COc1cccc(-c2cc(=O)c3ccccc3o2)c1N | 115%
CC(C)c1cnn2c(NCc3ccccc3)cc(NCCCCCCN)nc12 | 105%
CN1CCN(c2ccc3nc(-c4c(N)c5c(F)cccc5[nH]c4=O)[nH]c3c2)CC1 [dovitinib] | 240%
Cc1cc(C)c(Nc2ccnc(Nc3ccc(C#N)cc3)n2)c(C)c1 [dapivirine] | 111%
O=c1sn(-c2cccc3ccccc23)c(=O)n1Cc1ccccc1 [tideglusib] | 101%
COc1cc2nc(N3CCN(C(=O)C4COc5ccccc5O4)CC3)nc(N)c2cc1OC (stereo not given) [Doxazosin-mesylate] | 105%
CC(=O)Nc1ccc(C(=O)Nc2ccccc2N)cc1 [ci994-tacedinaline] | 129%
CNC(=O)c1ccccc1Sc1ccc2c(/C=C/c3ccccn3)n[nH]c2c1 [Axitinib] | 142%
c1ccc2c(c1)CCCC2C1=NCCN1 (stereo not given) [tetrahydrozoline-hcl] | 115%
O=C(O)c1cccc(-c2noc(-c3ccccc3F)n2)c1 | 116%
CC(C)CCN1c2nc(Nc3cc(F)c(O)c(F)c3)ncc2N(C)C(=O)C1C (stereo not given) | 144%
O=C(Nc1cccc2cccnc12)c1ccc(N2C(=O)[C@@H]3[C@H](C2=O)[C@@H]2C=C[C@H]3C2)cc1 [iwr-1-endo] | 114%
C#Cc1cccc(Nc2ncnc3cc(OC)c(OCCCCCCC(=O)NO)cc23)c1 | 128%
CN(Cc1cnc2nc(N)nc(N)c2n1)c1ccc(C(=O)N[C@@H](CCC(=O)O)C(=O)O)cc1 [Abitrexate] | 200%
CN1CCc2c(c3ccccc3n2Cc2ccc(C(=O)NO)cc2)C1 [tubastatin-a-hcl] | 101%
CN1CCC(=C2c3ccccc3CC(=O)c3sccc32)CC1 [ketotifen-fumarate-zaditor] | 118%
O=C(c1ccc(OCCN2CCCCC2)cc1)c1c(-c2ccc(O)cc2)sc2cc(O)ccc12 [Evista] | 118%

SMILES | normalized SmoIP GFP fluorescence
CC(C)N(CCCNC(=O)Nc1ccc(C(C)(C)C)cc1)C[C@H]1O[C@@H](n2ccc3c(N)ncnc32)[C@H](O)[C@@H]1O | 106% and 111%
COc1ccc(CC(C)NCC(O)c2ccc(O)c(NC=O)c2)cc1 (stereo not given) [formoterol-hemifumarate] | 129%
Cc1ccc(F)c(NC(=O)Nc2ccc(-c3cccc4[nH]nc(N)c34)cc2)c1 | 115%
CC(C)N(CCCNC(=O)Nc1ccc(C(C)(C)C)cc1)C[C@H]1O[C@@H](n2cc(Br)c3c(N)ncnc32)[C@H](O)[C@@H]1O | 140%
Cc1nc(Nc2ncc(C(=O)Nc3c(C)cccc3Cl)s2)cc(N2CCN(CCO)CC2)n1 [Dasatinib] | 126%
NC(=O)c1cccc(-c2cccc(OC(=O)NC3CCCCC3)c2)c1 | 134%
O=C(Nc1cccc(Cl)c1)c1ccccn1 | 105%
CCCNC(=O)Nc1ccc(Oc2ncnc3cc(OC)c(OC)cc23)cc1Cl | 105%
CC[C@H](NC(=O)[C@H](C)NC)C(=O)N1C[C@@H](O)C[C@H]1Cc1c(-c2[nH]c3cc(F)ccc3c2C[C@@H]2C[C@H](O)CN2C(=O)[C@H](CC)NC(=O)[C@H](C)NC)[nH]c2cc(F)ccc12 | 78.2%
CCN(c1cc(-c2ccc(CN3CCOCC3)cc2)cc(C(=O)NCc2c(C)cc(C)[nH]c2=O)c1C)C1CCOCC1 | 106%
C=CC(=O)Nc1cccc(Oc2nc(Nc3ccc(N4CCN(C)CC4)cc3OC)ncc2Cl)c1 | 96.5%
CC(=O)Nc1ccc(NC(=S)NC(=O)c2ccc(C(C)(C)C)cc2)cc1 [tenovin-1] | 97%
CNCc1ccc(-c2cc(-c3nc(-c4ccc(S(=O)(=O)C(C)C)cc4)cnc3N)on2)cc1 | 123%
NC12CC3CC(CC(C3)C1)C2 [Amantadine-hydrochloride(Symmetrel)] | 110%
CC(C)c1cc(-c2n[nH]c(=O)n2-c2ccc3c(ccn3C)c2)c(O)cc1O [ganetespib-sta-9090] | 103%
O=C(C[S+]([O-])Cc1ccco1)NC/C=C\COc1cc(CN2CCCCC2)ccn1 (stereo not given) [lafutidine] | 113%
C[C@]1(O)C[C@@H](c2nc(-c3ccc4ccc(-c5ccccc5)nc4c3)c3c(N)nccn32)C1 | 108%
